# Assay results as given in PubChem BioAssay (EPA / NIEHS).
# Results filed as inconclusive are left out. Activity calls are given as the source filed them. The calls were made as follows: active = hit-call score of the fitted dose curve at least 0.9, where 1 is the maximum; inconclusive = response in the unintended direction; inactive = score below 0.9.
# Tests used:
# [1] = molecular target: rabbit Imidazoline 2 Central (I2C), CKB (gene 100009085) (UniProt P00567); assay: NVS_ENZ_rabI2C: NovaScreen (NVS) Enzymatic Assay for rabbit Imidazoline 2 Central (I2C) (AID 2283228)
# Chain of rabbit Imidazoline 2 Central (I2C), CKB (gene 100009085) (P00567 whole entry, looked up): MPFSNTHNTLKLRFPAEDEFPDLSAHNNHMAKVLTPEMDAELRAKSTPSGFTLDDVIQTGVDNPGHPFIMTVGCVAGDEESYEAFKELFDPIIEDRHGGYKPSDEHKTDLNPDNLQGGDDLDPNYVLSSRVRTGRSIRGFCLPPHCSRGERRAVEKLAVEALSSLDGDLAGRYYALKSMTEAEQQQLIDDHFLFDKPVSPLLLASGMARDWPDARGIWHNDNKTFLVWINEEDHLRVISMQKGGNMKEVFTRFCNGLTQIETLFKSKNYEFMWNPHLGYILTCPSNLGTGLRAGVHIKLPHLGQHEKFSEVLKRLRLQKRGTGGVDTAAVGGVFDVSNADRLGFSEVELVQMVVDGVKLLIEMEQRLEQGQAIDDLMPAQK
# Method in brief: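 Rabbit brain membranes, cell-free; readout by filter-based scintillation counting 1.5 hours after dosing, loss of signal vs DMSO. Initial duplicate test at 25 uM, then concentration-response with 50 uM top concentration.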
# [2] = molecular target: rat Catechol-O-Methyl Transferase (COMT), Comt (gene 24267) (UniProt P22734); assay: NVS_ENZ_rCOMT: NovaScreen (NVS) Enzymatic Assay for rat Catechol-O-Methyl Transferase (COMT) (AID 2283235)
# Method in brief: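 Cell-free enzyme activity with protein extracted from rat dorsal striatum, measured by HPLC with absorbance detection. Compounds screened at 25 uM in duplicate; actives then run in concentration-response up to 50 uM, loss of signal versus DMSO.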
# [3] = molecular target: human Vascular Endothelial Growth Factor Receptor 2 (VEGFR2), KDR (gene 3791) (UniProt P35968); assay: NVS_ENZ_hVEGFR2: NovaScreen (NVS) Enzymatic Assay for human Vascular Endothelial Growth Factor Receptor 2 (VEGFR2) (AID 2283230)
# Chain of human Vascular Endothelial Growth Factor Receptor 2 (VEGFR2), KDR (gene 3791) (P35968 whole entry, looked up): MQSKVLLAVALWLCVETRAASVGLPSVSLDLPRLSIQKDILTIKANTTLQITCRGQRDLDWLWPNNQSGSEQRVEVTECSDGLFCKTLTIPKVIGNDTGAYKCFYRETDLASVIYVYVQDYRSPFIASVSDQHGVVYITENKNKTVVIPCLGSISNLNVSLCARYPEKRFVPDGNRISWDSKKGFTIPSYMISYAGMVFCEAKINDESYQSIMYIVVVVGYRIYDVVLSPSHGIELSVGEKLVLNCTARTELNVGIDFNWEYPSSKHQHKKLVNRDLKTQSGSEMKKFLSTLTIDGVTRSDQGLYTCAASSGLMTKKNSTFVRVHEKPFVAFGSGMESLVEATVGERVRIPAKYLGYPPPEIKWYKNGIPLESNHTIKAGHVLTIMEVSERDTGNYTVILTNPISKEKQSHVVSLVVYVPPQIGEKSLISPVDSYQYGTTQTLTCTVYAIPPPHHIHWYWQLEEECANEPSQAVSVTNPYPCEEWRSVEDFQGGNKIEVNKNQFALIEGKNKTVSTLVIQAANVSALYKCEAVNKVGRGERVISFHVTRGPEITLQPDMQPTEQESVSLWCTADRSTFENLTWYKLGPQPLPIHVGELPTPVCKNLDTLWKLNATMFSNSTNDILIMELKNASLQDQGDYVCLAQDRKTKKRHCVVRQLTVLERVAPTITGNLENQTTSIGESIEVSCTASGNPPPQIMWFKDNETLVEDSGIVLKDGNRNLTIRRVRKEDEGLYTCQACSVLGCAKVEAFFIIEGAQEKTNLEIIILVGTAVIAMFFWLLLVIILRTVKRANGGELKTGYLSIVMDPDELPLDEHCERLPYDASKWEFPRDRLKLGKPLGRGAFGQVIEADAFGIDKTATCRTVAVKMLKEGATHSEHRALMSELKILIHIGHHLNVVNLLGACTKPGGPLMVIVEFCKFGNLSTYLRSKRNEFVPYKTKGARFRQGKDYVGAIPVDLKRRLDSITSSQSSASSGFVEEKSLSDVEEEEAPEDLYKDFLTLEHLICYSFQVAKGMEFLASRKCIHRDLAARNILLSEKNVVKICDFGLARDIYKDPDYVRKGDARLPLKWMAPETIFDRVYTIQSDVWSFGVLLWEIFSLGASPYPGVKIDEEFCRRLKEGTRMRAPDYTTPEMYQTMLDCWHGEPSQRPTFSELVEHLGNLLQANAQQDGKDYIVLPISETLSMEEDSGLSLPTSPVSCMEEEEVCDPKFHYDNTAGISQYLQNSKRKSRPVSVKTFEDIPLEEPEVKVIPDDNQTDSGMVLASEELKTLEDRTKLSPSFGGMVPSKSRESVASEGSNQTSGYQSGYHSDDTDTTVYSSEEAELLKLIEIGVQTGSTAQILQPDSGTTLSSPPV
# Method in brief: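 Cell-free recombinant VEGFR2 kinase, fluorescent substrate with electrophoretic mobility-shift separation; read 1 h after dosing. Screened at 25 uM in duplicate, hits to concentration-response up to 50 uM; loss-of-signal versus DMSO.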
# [4] = molecular target: human Vascular Endothelial Growth Factor Receptor 1 (VEGFR1), FLT1 (gene 2321) (UniProt P17948); assay: NVS_ENZ_hVEGFR1: NovaScreen (NVS) Enzymatic Assay for human Vascular Endothelial Growth Factor Receptor 1 (VEGFR1) (AID 2283226)
# Method in brief: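 Cell-free assay of recombinant human VEGFR1 kinase with substrate, measured 1 h after dosing; fluorescence with electrophoretic mobility-shift separation of substrate and product, referenced to DMSO; primary screen at 25 uM in duplicate, actives then run in concentration series.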
# [5] = molecular target: human Vascular Endothelial Growth Factor Receptor 3 (VEGFR3), FLT4 (gene 2324) (UniProt P35916); assay: NVS_ENZ_hVEGFR3: NovaScreen (NVS) Enzymatic Assay for human Vascular Endothelial Growth Factor Receptor 3 (VEGFR3) (AID 2283229)
# Chain of human Vascular Endothelial Growth Factor Receptor 3 (VEGFR3), FLT4 (gene 2324) (P35916 whole entry, looked up): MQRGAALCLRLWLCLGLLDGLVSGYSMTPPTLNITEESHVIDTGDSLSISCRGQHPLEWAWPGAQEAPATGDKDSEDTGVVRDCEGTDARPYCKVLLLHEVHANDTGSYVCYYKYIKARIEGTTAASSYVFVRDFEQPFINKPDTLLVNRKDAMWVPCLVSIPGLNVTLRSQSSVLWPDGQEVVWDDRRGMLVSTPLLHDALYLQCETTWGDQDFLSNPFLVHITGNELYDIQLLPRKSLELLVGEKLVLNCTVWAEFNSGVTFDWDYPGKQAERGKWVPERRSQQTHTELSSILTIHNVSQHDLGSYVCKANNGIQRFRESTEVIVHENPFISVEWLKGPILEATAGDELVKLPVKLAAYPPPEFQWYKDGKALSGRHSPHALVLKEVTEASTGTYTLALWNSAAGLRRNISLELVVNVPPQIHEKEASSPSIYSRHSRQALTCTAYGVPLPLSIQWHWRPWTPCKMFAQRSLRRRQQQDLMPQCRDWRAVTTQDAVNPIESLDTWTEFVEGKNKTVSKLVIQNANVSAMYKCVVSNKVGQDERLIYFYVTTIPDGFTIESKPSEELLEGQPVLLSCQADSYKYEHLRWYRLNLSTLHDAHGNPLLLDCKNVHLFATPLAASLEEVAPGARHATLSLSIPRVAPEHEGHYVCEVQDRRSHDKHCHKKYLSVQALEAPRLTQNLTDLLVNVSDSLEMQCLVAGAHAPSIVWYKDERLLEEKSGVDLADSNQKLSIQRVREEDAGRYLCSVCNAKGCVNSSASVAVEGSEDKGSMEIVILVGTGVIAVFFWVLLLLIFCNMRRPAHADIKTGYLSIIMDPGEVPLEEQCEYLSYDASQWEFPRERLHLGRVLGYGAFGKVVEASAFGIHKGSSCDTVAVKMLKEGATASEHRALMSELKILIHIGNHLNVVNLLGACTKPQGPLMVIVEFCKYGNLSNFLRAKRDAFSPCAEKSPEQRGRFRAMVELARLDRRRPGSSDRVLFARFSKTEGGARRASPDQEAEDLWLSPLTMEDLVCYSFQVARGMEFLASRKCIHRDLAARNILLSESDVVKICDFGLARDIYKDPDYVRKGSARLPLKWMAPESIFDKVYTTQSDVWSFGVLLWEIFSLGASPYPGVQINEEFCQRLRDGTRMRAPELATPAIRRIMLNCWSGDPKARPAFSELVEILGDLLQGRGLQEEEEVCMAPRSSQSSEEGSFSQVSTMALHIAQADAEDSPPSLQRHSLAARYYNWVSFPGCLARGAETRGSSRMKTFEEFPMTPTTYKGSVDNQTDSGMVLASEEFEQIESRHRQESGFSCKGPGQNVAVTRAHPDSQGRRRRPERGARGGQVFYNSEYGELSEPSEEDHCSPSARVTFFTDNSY
# Method in brief: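 Cell-free recombinant VEGFR3 kinase reaction with fluorescent substrate, read 1 h after dosing by electrophoretic mobility shift separation of substrate and product. Single-concentration duplicate screen at 25 uM, then concentration-response up to 50 uM; loss of activity versus DMSO.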
# [6] = molecular target: rat Constitutive Nitric Oxide Synthase (CNOS), Nos1 (gene 24598) (UniProt P29476); assay: NVS_ENZ_rCNOS: NovaScreen (NVS) Enzymatic Assay for rat Constitutive Nitric Oxide Synthase (CNOS) (AID 2283236)
# Method in brief: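 Enzyme activity in rat brain membrane preparation, read 1 h after dosing by filter-based radiometric scintillation counting. Primary screen in duplicate at 25 uM; actives (e.g., ≥30% inhibition) then run in concentration-response up to 50 uM.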
# [7] = molecular target: human Serotonin, 5-Hydroxytryptamine Receptor 5A (5HT5A), HTR5A (gene 3361) (UniProt P47898); assay: NVS_GPCR_h5HT5A: NovaScreen (NVS) G Protein-Coupled Receptor Assay for human Serotonin, 5-Hydroxytryptamine Receptor 5A (5HT5A) (AID 2283251)
# Chain of human Serotonin, 5-Hydroxytryptamine Receptor 5A (5HT5A), HTR5A (gene 3361) (P47898 whole entry, looked up): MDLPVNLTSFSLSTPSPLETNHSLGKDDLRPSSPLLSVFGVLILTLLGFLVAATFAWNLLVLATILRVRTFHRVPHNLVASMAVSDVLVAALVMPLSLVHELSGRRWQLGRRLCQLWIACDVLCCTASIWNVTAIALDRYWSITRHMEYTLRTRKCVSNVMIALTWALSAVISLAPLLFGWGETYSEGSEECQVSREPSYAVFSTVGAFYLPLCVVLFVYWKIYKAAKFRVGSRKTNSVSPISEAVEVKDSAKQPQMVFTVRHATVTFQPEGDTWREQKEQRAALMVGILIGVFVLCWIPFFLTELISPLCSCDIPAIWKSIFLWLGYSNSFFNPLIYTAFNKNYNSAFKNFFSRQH
# Method in brief: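 Cell-free radioligand displacement binding on HEK293-derived membrane protein, 1 h incubation, filter-based scintillation counting. Primary screen in duplicate at 25 uM, actives followed in concentration series; loss of signal fitted versus DMSO.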
# [8] = molecular target: guinea pig Opioid, Kappa 1 Receptor (OpiateK), OPRK1 (gene 100135587) (UniProt P41144); assay: NVS_GPCR_gOpiateK: NovaScreen (NVS) G Protein-Coupled Receptor Assay for guinea pig Opioid, Kappa 1 Receptor (OpiateK) (AID 2283252);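 also: radioligand displacement from kappa opioid receptor in guinea pig cerebellar membranes; active means reduced radioligand binding relative to DMSO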
# Chain of guinea pig Opioid, Kappa 1 Receptor (OpiateK), OPRK1 (gene 100135587) (P41144 whole entry, looked up): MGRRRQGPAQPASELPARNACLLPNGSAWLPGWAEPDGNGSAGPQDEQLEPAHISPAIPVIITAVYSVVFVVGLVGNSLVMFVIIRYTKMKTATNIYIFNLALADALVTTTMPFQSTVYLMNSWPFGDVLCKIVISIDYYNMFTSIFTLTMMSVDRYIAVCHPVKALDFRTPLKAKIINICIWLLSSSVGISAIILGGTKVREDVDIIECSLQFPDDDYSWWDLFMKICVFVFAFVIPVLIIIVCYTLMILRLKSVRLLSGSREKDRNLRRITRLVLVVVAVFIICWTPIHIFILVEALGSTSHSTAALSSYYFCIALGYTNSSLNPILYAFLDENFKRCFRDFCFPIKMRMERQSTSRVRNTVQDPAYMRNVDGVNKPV
# Method in brief: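 Signal is scintillation counts of filter-trapped radioligand bound to guinea pig cerebellar membrane receptor, measured 2 hours post-dosing. Activity is loss of binding versus DMSO, first at 25 uM in duplicate, then as concentration series for actives.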
# [9] = molecular target: guinea pig Leukotriene D4 Receptor (LTD4), CYSLTR1 (gene 100135514) (UniProt Q2NNR5); assay: NVS_GPCR_gLTD4: NovaScreen (NVS) G Protein-Coupled Receptor Assay for guinea pig Leukotriene D4 Receptor (LTD4) (AID 2283248)
# Method in brief: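 Radioligand displacement on guinea pig lung membranes, 1 h incubation, filtration and scintillation counting; DMSO as negative control. Duplicate 25 uM primary screen, then singleton concentration-response up to 50 uM.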
# [10] = tested on: guinea pig Muscarinic, Peripheral (Mperiperal) Receptor, Non-selective Binding, gene 100379235; assay: NVS_GPCR_gMPeripheral_NonSelective: NovaScreen (NVS) G Protein-Coupled Receptor Assay for guinea pig Muscarinic, Peripheral (Mperiperal) Receptor, Non-selective Binding (AID 2283250)
# Method in brief: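 Guinea pig bladder membranes, radioligand binding read 1 h after dosing by filter scintillation counting; loss of signal vs DMSO. Primary duplicate screen at 25 uM, then concentration-response up to 50 uM.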
# [11] = molecular target: human Serotonin, 5-Hydroxytryptamine Receptor 6 (5HT6), HTR6 (gene 3362) (UniProt P50406); assay: NVS_GPCR_h5HT6: NovaScreen (NVS) G Protein-Coupled Receptor Assay for human Serotonin, 5-Hydroxytryptamine Receptor 6 (5HT6) (AID 2283253)
# Method in brief: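 Radioligand binding to 5HT6 in HEK293-derived membranes, cell-free, 1 h after dosing; bound ligand measured by filter-based scintillation counting. Primary screen in duplicate at 25 uM; actives retested in concentration series.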
# [12] = molecular target: sheep Cyclooxygenase-1 (Cox1), PTGS1 (gene 443551) (UniProt P05979); assay: NVS_ENZ_oCOX1: NovaScreen (NVS) Enzymatic Assay for sheep Cyclooxygenase-1 (Cox1) (AID 2283239);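 also: actives reduce cyclooxygenase activity so potencies are for inhibitors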
# Chain of sheep Cyclooxygenase-1 (Cox1), PTGS1 (gene 443551) (P05979 whole entry, looked up): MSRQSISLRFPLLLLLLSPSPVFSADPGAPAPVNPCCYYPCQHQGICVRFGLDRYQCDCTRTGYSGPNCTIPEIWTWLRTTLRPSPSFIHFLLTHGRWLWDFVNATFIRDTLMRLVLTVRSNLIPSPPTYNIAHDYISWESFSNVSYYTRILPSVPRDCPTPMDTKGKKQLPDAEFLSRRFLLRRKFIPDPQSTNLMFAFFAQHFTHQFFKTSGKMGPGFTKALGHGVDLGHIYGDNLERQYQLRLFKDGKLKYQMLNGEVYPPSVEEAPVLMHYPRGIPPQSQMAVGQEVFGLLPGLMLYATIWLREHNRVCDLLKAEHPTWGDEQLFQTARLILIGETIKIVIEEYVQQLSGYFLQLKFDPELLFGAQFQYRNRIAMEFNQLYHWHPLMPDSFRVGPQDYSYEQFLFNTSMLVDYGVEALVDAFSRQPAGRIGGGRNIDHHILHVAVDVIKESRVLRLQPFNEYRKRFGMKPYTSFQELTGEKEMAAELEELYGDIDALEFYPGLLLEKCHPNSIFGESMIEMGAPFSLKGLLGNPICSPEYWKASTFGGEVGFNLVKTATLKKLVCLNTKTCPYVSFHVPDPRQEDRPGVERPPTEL
# Method in brief: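 Cell-free colorimetric assay of enzyme activity in a native extract of ovine seminal vesicles. Absorbance was read 0.66 hour after compound addition. Loss of signal relative to the DMSO negative control was scored, with actives from the 25 uM duplicate primary screen retested in concentration series.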
# [13] = molecular target: bovine Dopamine Receptor (DR), Non-selective Binding, DRD1 (gene 281125) (UniProt Q95136); assay: NVS_GPCR_bDR_NonSelective: NovaScreen (NVS) G Protein-Coupled Receptor Assay for bovine Dopamine Receptor (DR), Non-selective Binding (AID 2283241)
# Method in brief: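 Bovine striatal membranes; radioligand displacement read by filtration and scintillation counting 1 h after dosing, loss of signal vs DMSO. Screened in duplicate at 25 uM, then concentration-response for hits.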
# [14] = molecular target: Adenosine receptor A1 (Bos taurus) (UniProt P28190); assay: NVS_GPCR_bAdoR_NonSelective: NovaScreen (NVS) G Protein-Coupled Receptor Assay for bovine Adenosine Receptor (AdoR), Non-selective Binding (AID 2283244)
# Method in brief: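 Bovine striatal membranes, radioligand displacement binding, 1 h after dosing, filter-based scintillation counting. Screened in duplicate at 25 uM, then concentration-response up to 50 uM; loss of specific binding relative to DMSO.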
# [15] = NVS_GPCR_bNPY_NonSelective: NovaScreen (NVS) G Protein-Coupled Receptor Assay for bovine Neuropeptide Y (NPY) Receptor, Non-selective Binding (AID 2283245)
# Method in brief: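 Bovine hippocampal membranes incubated 1 hour with radioligand and test chemical. Bound ligand measured by filter-based scintillation counting. Single-concentration screen at 25 uM in duplicate, then concentration-response up to 50 uM.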
# [16] = molecular target: human Serotonin, 5-Hydroxytryptamine Receptor 2A (5HT2A), HTR2A (gene 3356) (UniProt P28223); assay: NVS_GPCR_h5HT2A: NovaScreen (NVS) G Protein-Coupled Receptor Assay for human Serotonin, 5-Hydroxytryptamine Receptor 2A (5HT2A) (AID 2283249)
# Chain of human Serotonin, 5-Hydroxytryptamine Receptor 2A (5HT2A), HTR2A (gene 3356) (P28223 whole entry, looked up): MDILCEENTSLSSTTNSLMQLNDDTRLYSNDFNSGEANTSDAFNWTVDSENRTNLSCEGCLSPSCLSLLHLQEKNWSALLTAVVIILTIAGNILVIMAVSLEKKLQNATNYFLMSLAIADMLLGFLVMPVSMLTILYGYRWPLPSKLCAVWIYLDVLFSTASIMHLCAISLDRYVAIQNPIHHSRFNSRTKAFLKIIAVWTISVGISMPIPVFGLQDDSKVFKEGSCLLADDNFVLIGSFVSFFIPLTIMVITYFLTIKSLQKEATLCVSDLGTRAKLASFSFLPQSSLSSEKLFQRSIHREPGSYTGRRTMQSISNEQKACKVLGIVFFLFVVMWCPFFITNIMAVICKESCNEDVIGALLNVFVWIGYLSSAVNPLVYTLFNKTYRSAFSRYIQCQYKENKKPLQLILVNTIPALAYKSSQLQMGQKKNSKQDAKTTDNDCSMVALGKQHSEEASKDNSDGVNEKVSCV
# Method in brief: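 Human cortex membranes, cell-free radioligand binding; filter-based scintillation read 1.5 h after dosing. Duplicate screen at 25 uM first; displacement of specific binding (loss of signal) versus DMSO.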
# [17] = tested on: guinea pig Leukotriene B4 Receptor (LTB4), gene 100379538; assay: NVS_GPCR_gLTB4: NovaScreen (NVS) G Protein-Coupled Receptor Assay for guinea pig Leukotriene B4 Receptor (LTB4) (AID 2283247)
# Method in brief: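 Radioligand displacement on guinea pig spleen membranes, filter-based scintillation counting 2 h after dosing. Primary duplicate single point at 25 uM; hits over threshold (e.g. 30% inhibition) run in concentration-response up to 50 uM, DMSO baseline.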
# [18] = molecular target: human Adenosine A1 Receptor (AdoRA1), ADORA1 (gene 134) (UniProt P30542); assay: NVS_GPCR_hAdoRA1: NovaScreen (NVS) G Protein-Coupled Receptor Assay for human Adenosine A1 Receptor (AdoRA1) (AID 2283254)
# Method in brief: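 Radioligand competition binding on human cortical membranes, 1 h after compound addition; bound radioactivity read by filtration and scintillation counting. Loss of signal versus DMSO baseline scored as displacement; primary screen duplicate at 25 uM, actives retested in concentration series.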
structure (smiles),measurement,setting,value
NC1CCCCC1,AC50,[1],30.3 µM (active)
Oc1ccccc1O,outcome,[2],inactive
CC(=O)OCC(COC(C)=O)OC(C)=O,outcome,[2],inactive
CCCCC(CC)COC(=O)CCCCCCCC(=O)OCC(CC)CCCC (stereo not given),outcome,[3],inactive
O=C1NC(=O)C(c2ccccc2)(c2ccccc2)N1,outcome,[4],inactive
O=C(O)c1[nH]n(-c2ccc(S(=O)(=O)O)cc2)c(=O)c1N=Nc1ccc(S(=O)(=O)O)cc1,outcome,[1],inactive
same,outcome,[5],inactive
same,AC50,[6],9.33 µM (active)
same,outcome,[7],inactive
same,AC50,[8],43.3 µM (active)
CCCCCCCCCCCCCCOS(=O)(=O)O,AC50,[3],30.2 µM (active)
same,AC50,[9],9.7 µM (active)
same,AC50,[10],25 µM (active)
same,AC50,[7],20.3 µM (active)
same,AC50,[11],39.1 µM (active)
Cn1cnc2c1c(=O)[nH]c(=O)n2C,outcome,[1],inactive
same,outcome,[12],inactive
S=c1[nH]c2ccccc2s1,AC50,[6],10.6 µM (active)
same,AC50,[12],8.91 µM (active)
CN(C)C(=O)NC1(c2ccccc2)CCN(CCC[C@]2(c3ccc(Cl)c(Cl)c3)CCCN(C(=O)c3ccccc3)C2)CC1,outcome,[3],inactive
same,AC50,[13],1.3 µM (active)
same,outcome,[14],inactive
same,outcome,[15],inactive
same,outcome,[16],inactive
same,AC50,[10],5.86 µM (active)
same,outcome,[7],inactive
same,AC50,[8],3.56 µM (active)
CC(C)(O)c1ccc(CNC(=O)c2cccnc2Oc2ccc(F)cc2)cc1,outcome,[1],inactive
same,AC50,[17],4.68 µM (active)
same,outcome,[16],inactive
same,outcome,[8],inactive
Cc1occc(=O)c1O,outcome,[3],inactive
same,outcome,[16],inactive
Nc1nc(=S)c2[nH]cnc2[nH]1,AC50,[1],20.7 µM (active)
same,AC50,[12],2.25 µM (active)
CCN(CC)CCOc1ccc(C(=C(Cl)c2ccccc2)c2ccccc2)cc1,AC50,[1],9.71 µM (active)
same,AC50,[12],4.39 µM (active)
same,AC50,[13],14.2 µM (active)
same,AC50,[15],30 µM (active)
same,AC50,[10],4.82 µM (active)
same,AC50,[7],1.46 µM (active)
same,outcome,[8],inactive
same,AC50,[11],5.6 µM (active)
same,AC50,[18],11 µM (active)
CCCCCCCCCCCCCCCCO,AC50,[5],46.6 µM (active)
